Measurements as given in PubChem BioAssay (NCATS).
Results filed as inconclusive are left out. A call without a number means that no potency is given here. The source made the active and inactive calls. The call rests on the fitted dose curve; in most records, active means well fitted curve in the direction sought with a large enough effect; inconclusive means small, poorly fitted or top-dose-only effect, or another doubt; inactive means no such curve, though single readings can be large; an effect the other way counts as inactive or inconclusive.

Key:
[1] = Quantitative High-Throughput drug screen in 47 multiple myeloma cell lines against the NCATS MIPE library collection: MOLP8_DSMZ cell viability assay (AID 1918977); further: nearly all actives have a fitted effect of over 45% in size
Method in brief: (§1)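 500 cells/well; MIPE 4.0 drugs pin-transferred; 48 h, 37C, 5% CO2. CellTiter-Glo, 5 min RT, luminescence. Controls: DMSO 100%, media 0%.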

[2] = Quantitative High-Throughput drug screen in 47 multiple myeloma cell lines against the NCATS MIPE library collection: NCIH929_DSMZ cell viability assay (AID 1918978); further: nearly all actives have a fitted effect of over 35% in size
Method in brief: as §1

[3] = Quantitative High-Throughput drug screen in 47 multiple myeloma cell lines against the NCATS MIPE library collection: OCIMY1_PLB cell viability assay (AID 1918979); further: nearly all actives have a fitted effect of over 35% in size; on viability: series mostly up to about 46 µM
Method in brief: as §1

[4] = Quantitative High-Throughput drug screen in 47 multiple myeloma cell lines against the NCATS MIPE library collection: MM1R_ATCC cell viability assay (AID 1918981); further: nearly all actives have a fitted effect of over 35% in size
Method in brief: as §1

[5] = Quantitative High-Throughput drug screen in 47 multiple myeloma cell lines against the NCATS MIPE library collection: LP1_DSMZ cell viability assay (AID 1918982); further: nearly all actives have a fitted effect of over 35% in size
Method in brief: as §1

[6] = Quantitative High-Throughput drug screen in 47 multiple myeloma cell lines against the NCATS MIPE library collection: KMS28PE_JCRB cell viability assay (AID 1918983); further: nearly all actives have a fitted effect of over 35% in size
Method in brief: as §1

[7] = Quantitative High-Throughput drug screen in 47 multiple myeloma cell lines against the NCATS MIPE library collection: L363_DSMZ cell viability assay (AID 1918984); further: nearly all actives have a fitted effect of over 40% in size
Method in brief: as §1

[8] = Quantitative High-Throughput drug screen in 47 multiple myeloma cell lines against the NCATS MIPE library collection: MM1S_ATCC cell viability assay (AID 1918980); further: nearly all actives have a fitted effect of over 45% in size
Method in brief: as §1

[9] = Quantitative High-Throughput drug screen in 47 multiple myeloma cell lines against the NCATS MIPE library collection: KMS34_JCRB cell viability assay (AID 1918985); further: nearly all actives have a fitted effect of over 40% in size
Method in brief: as §1
Potency means the concentration at half of the fitted maximal effect.

## COc1nc(N)nc2c1ncn2[C@@H]1O[C@H](CO)[C@@H](O)[C@@H]1O
[1]
  Potency: inactive
[2]
  Potency: inactive
[3]
  Potency: inactive
[4]
  Potency: inactive
[5]
  Potency: inactive
[6]
  Potency: inactive
[7]
  Potency: inactive

## COc1cc(NS(=O)(=O)c2ccc(N)cc2)nc(OC)n1
[1]
  Potency: inactive
[2]
  Potency: inactive
[3]
  Potency: inactive
[4]
  Potency: inactive
[5]
  Potency: inactive
[6]
  Potency: inactive
[7]
  Potency: inactive

## Cc1ncc([N+](=O)[O-])n1CCO
[1]
  Potency: inactive
[2]
  Potency: inactive
[3]
  Potency: inactive
[4]
  Potency: inactive
[5]
  Potency: inactive
[6]
  Potency: inactive

## COc1cnc(NS(=O)(=O)c2ccc(N)cc2)nc1
[1]
  Potency: inactive
[3]
  Potency: inactive
[8]
  Potency: 29.6 µM (active)
[4]
  Potency: inactive
[6]
  Potency: inactive
[9]
  Potency: inactive

## CCC(=O)O[C@]1(C(=O)SCF)[C@H](C)C[C@H]2[C@@H]3C[C@H](F)C4=CC(=O)C=C[C@]4(C)[C@@]3(F)[C@@H](O)C[C@@]21C
[1]
  Potency: inactive
[4]
  Potency: inactive
[5]
  Potency: inactive
[6]
  Potency: inactive
[9]
  Potency: inactive

## CCOCC(O)COc1ccc(NC(=O)CC[S+](C)C)cc1 (configuration not stated)
[1]
  Potency: inactive
[2]
  Potency: inactive
[4]
  Potency: inactive
[5]
  Potency: inactive
[6]
  Potency: inactive
[7]
  Potency: inactive
[9]
  Potency: inactive

## C[C@@H](NCCCc1cccc(C(F)(F)F)c1)c1cccc2ccccc12
[1]
  Potency: inactive
[2]
  Potency: inactive
[3]
  Potency: inactive
[4]
  Potency: inactive
[5]
  Potency: inactive
[6]
  Potency: inactive
[7]
  Potency: inactive
[9]
  Potency: inactive

## C[C@@H]1CN(c2c(F)c(N)c3c(=O)c(C(=O)O)cn(C4CC4)c3c2F)C[C@H](C)N1
[1]
  Potency: inactive
[2]
  Potency: inactive
[8]
  Potency: inactive
[5]
  Potency: inactive
[6]
  Potency: inactive
[7]
  Potency: inactive
[9]
  Potency: inactive

## NNC(=O)c1ccncc1
[1]
  Potency: inactive
[2]
  Potency: inactive
[3]
  Potency: inactive
[4]
  Potency: inactive
[5]
  Potency: inactive
[6]
  Potency: inactive
[7]
  Potency: inactive

## NC(=O)N1c2ccccc2CC(=O)c2ccccc21
[1]
  Potency: inactive
[2]
  Potency: inactive
[4]
  Potency: inactive
[5]
  Potency: inactive
[7]
  Potency: inactive
[9]
  Potency: inactive

## CN1CCN(c2c(F)cc3c(=O)c(C(=O)O)cn(CCF)c3c2F)CC1
[1]
  Potency: inactive
[2]
  Potency: inactive
[4]
  Potency: inactive
[5]
  Potency: inactive
[6]
  Potency: inactive
[7]
  Potency: inactive

## COc1ccccc1OCC(O)COC(N)=O (configuration not stated)
[1]
  Potency: inactive
[2]
  Potency: inactive
[5]
  Potency: inactive
[6]
  Potency: inactive
[7]
  Potency: inactive
[9]
  Potency: inactive

## Cc1cc(NS(=O)(=O)c2ccc(N)cc2)no1
[1]
  Potency: inactive
[3]
  Potency: inactive
[8]
  Potency: 9.35 µM (active)
[4]
  Potency: inactive
[6]
  Potency: inactive
[7]
  Potency: inactive
[9]
  Potency: inactive

## N[C@@H](C(=O)N[C@@H]1C(=O)N2C(C(=O)O)=C(Cl)CS[C@H]12)c1ccccc1
[1]
  Potency: inactive
[2]
  Potency: inactive
[8]
  Potency: inactive
[5]
  Potency: inactive
[6]
  Potency: inactive
[9]
  Potency: inactive

## CCOc1cc(N)c(Cl)cc1C(=O)NCC1CN(Cc2ccc(F)cc2)CCO1 (configuration not stated)
[1]
  Potency: inactive
[2]
  Potency: inactive
[3]
  Potency: inactive
[4]
  Potency: inactive
[5]
  Potency: inactive
[6]
  Potency: inactive
[9]
  Potency: inactive

## COc1c(N2CCNC(C)C2)c(F)cc2c(=O)c(C(=O)O)cn(C3CC3)c12 (configuration not stated)
[1]
  Potency: inactive
[3]
  Potency: inactive
[8]
  Potency: inactive
[5]
  Potency: inactive
[6]
  Potency: inactive

## O=c1cc(O)c(Cl)c[nH]1
[1]
  Potency: inactive
[2]
  Potency: inactive
[3]
  Potency: inactive
[8]
  Potency: 3.72 µM (active)
[5]
  Potency: inactive
[7]
  Potency: 2.35 µM (active)
[9]
  Potency: inactive

## CC1=NN(c2ccccc2)C(=O)C1
[1]
  Potency: inactive
[3]
  Potency: inactive
[8]
  Potency: inactive
[4]
  Potency: inactive
[6]
  Potency: inactive

## CC(C)(Sc1cc(C(C)(C)C)c(O)c(C(C)(C)C)c1)Sc1cc(C(C)(C)C)c(O)c(C(C)(C)C)c1
[1]
  Potency: inactive
[8]
  Potency: 4.18 µM (active)
[4]
  Potency: inactive
[5]
  Potency: inactive
[6]
  Potency: inactive
[9]
  Potency: inactive

## Nc1ccc(S(=O)(=O)Nc2ccccn2)cc1
[1]
  Potency: inactive
[2]
  Potency: inactive
[3]
  Potency: inactive
[4]
  Potency: inactive
[5]
  Potency: inactive
[6]
  Potency: inactive
[7]
  Potency: inactive
[9]
  Potency: inactive

## Nc1nc(=S)c2[nH]cnc2[nH]1
[1]
  Potency: 3.32 µM (active)
[2]
  Potency: 1.32 µM (active)
[3]
  Potency: 8.33 µM (active)
[8]
  Potency: 3.72 µM (active)
[5]
  Potency: 7.43 µM (active)
[6]
  Potency: 8.33 µM (active)
[9]
  Potency: 2.96 µM (active)

## CCCOc1ccc(C(=O)OCCN(CC)CC)cc1N
[1]
  Potency: inactive
[2]
  Potency: inactive
[3]
  Potency: inactive
[4]
  Potency: inactive
[5]
  Potency: inactive
[6]
  Potency: inactive
[9]
  Potency: inactive

## CCN[C@H]1C[C@H](C)S(=O)(=O)c2sc(S(N)(=O)=O)cc21
[1]
  Potency: inactive
[2]
  Potency: inactive
[3]
  Potency: inactive
[4]
  Potency: inactive
[5]
  Potency: inactive
[6]
  Potency: inactive
[7]
  Potency: inactive
[9]
  Potency: inactive

## CCCc1cc(C(N)=S)ccn1
[1]
  Potency: inactive
[2]
  Potency: inactive
[3]
  Potency: inactive
[4]
  Potency: inactive
[5]
  Potency: inactive
[6]
  Potency: inactive
[9]
  Potency: inactive

## S=P(N1CC1)(N1CC1)N1CC1
[3]
  Potency: inactive
[8]
  Potency: 18.7 µM (active)
[4]
  Potency: 18.7 µM (active)
[5]
  Potency: inactive
[6]
  Potency: inactive
[9]
  Potency: 0.0012 µM (active)

## CC(C)C1CCC(C(=O)N[C@H](Cc2ccccc2)C(=O)O)CC1 (some centres not stated)
[2]
  Potency: inactive
[8]
  Potency: 16.6 µM (active)
[4]
  Potency: inactive
[5]
  Potency: inactive
[9]
  Potency: inactive

## CC1(C)[C@H](C(=O)O)N2C(=O)C[C@H]2S1(=O)=O
[2]
  Potency: inactive
[8]
  Potency: 26.4 µM (active)
[4]
  Potency: inactive
[5]
  Potency: 0.0012 µM (active)
[7]
  Potency: inactive

## CNS(=O)(=O)Cc1ccc2[nH]cc(CCN(C)C)c2c1
[2]
  Potency: inactive
[3]
  Potency: inactive
[4]
  Potency: inactive
[5]
  Potency: inactive
[9]
  Potency: inactive

## N[C@@H](Cc1ccc(O)c(O)c1)C(=O)O
[2]
  Potency: inactive
[5]
  Potency: inactive

## Cc1oc(=O)oc1CN1CCN(c2cc3c(cc2F)c(=O)c(C(=O)O)c2n3C(C)S2)CC1 (configuration not stated)
[2]
  Potency: inactive
[3]
  Potency: inactive
[4]
  Potency: inactive

## NC(=O)c1ccc2[nH]ccc2c1
[2]
  Potency: inactive
[3]
  Potency: inactive
[5]
  Potency: inactive
[6]
  Potency: inactive
[9]
  Potency: inactive

## CCN(CC)CCn1c(=O)c(Cc2ccc(OC)cc2)nc2ccccc21
[2]
  Potency: inactive
[3]
  Potency: inactive
[8]
  Potency: inactive
[4]
  Potency: inactive
[5]
  Potency: inactive
[6]
  Potency: inactive
[7]
  Potency: inactive

## CC(C)OC(=O)OCOP(=O)(CO[C@H](C)Cn1cnc2c(N)ncnc21)OCOC(=O)OC(C)C
[8]
  Potency: 23.5 µM (active)
[4]
  Potency: 11.8 µM (active)
[5]
  Potency: inactive

## Cc1cccc(N(C)C(=S)Oc2ccc3ccccc3c2)c1
[2]
  Potency: inactive
[3]
  Potency: inactive
[4]
  Potency: inactive
[6]
  Potency: inactive
[9]
  Potency: inactive

## C[C@]12C=CC(=O)C=C1CC[C@@H]1[C@@H]2C(=O)C[C@@]2(C)[C@H]1CC[C@]2(O)C(=O)CO
[2]
  Potency: inactive
[3]
  Potency: inactive
[8]
  Potency: inactive
[4]
  Potency: inactive
[5]
  Potency: inactive
[6]
  Potency: inactive
[9]
  Potency: inactive

## CC(=O)CC(c1ccccc1)c1c(O)c2ccccc2oc1=O (configuration not stated)
[2]
  Potency: inactive
[3]
  Potency: inactive
[4]
  Potency: inactive
[5]
  Potency: inactive
[6]
  Potency: inactive
[9]
  Potency: inactive
